The list is not random: actives were taken first. Their share in the collection is about 4.1%.
DAX1 inh-1 = inhibitors of DAX1 repression of SF-1 activated StAR promoter | HEK293T StAR-luciferase reporter, SF-1/DAX-1 repression relief | inhibition, % at 6.8 µM | actives 1.1% (n = 370,000);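 active = inhibition above the mean over all tested compounds plus 3 SD, cut at about 3.6% in these data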;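 also: 0% = DAX-1 cells with DMSO and 100% = cells lacking DAX-1 with DMSO; higher inhibition means more luminescence from relief of DAX-1 repression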
hcDAF12 agonist = H. contortus DAF-12 activation, primary screen | HEK293 hcDAF-12 lit1-tk-luc reporter, luminescence; 0% DMSO, 100% Δ7-dafachronic acid | activation, % at 6.8 µM | actives 1.4% (n = 370,000) | AID 652067;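 active = activation above the mean of all tested compounds plus 3 SD, cut at about 5.5% in these data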;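 also: 100% = response to 3 µM Δ7-dafachronic acid high control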
DAX1 inh-2 = inhibitors of human orphan nuclear receptor DAX1 (NR0B1); inhibition, % at 6.75 µM; HEK293 Gal4-DAX1 luciferase reporter, luminescence; P51843; actives 0.99% (n = 340,000);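 active = inhibition above the mean over all tested compounds plus 3 SD, cut at about 4.2% in these data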;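 also: 0% = DAX1-transfected cells with DMSO and 100% = empty-vector control cells with DMSO; inhibition shows as a rise in luminescence from relieved DAX1 repression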
Target sequence (P51843 207-470 limits assumed): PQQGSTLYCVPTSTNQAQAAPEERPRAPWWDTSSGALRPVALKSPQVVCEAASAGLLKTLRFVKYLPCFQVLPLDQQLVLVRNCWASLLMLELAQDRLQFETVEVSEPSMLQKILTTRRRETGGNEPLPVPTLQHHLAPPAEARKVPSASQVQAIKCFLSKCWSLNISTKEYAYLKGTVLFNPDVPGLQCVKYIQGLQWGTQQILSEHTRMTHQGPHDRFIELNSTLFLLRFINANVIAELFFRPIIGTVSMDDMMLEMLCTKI
hgDAF-12 ag = hgDAF-12 agonism, primary luciferase screen | HEK293 GAL4-hgDAF12 UAS-luciferase reporter, agonist luminescence; normalized to butyrate control | activation, % at 6.8 µM | actives 1.8% (n = 370,000) | AID 687014;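 active = activation above a cutoff set at the mean of all screened compounds plus 3 SD, cut at about 10% in these data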;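 also: 0% = DMSO wells and 100% = sodium butyrate wells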
ssDAF-12 act = activators of S. stercoralis DAF-12 nuclear receptor; HEK293 ssDAF-12/GRIP1 lit1-tk-luc reporter, luminescence; % of 3 µM dafachronic acid response; activation, % at 6.8 µM; actives 1% (n = 370,000); AID 652126;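 active = activation above the mean over all tested compounds plus 3 SD, cut at about 0.9% in these data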;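 also: 0% = DMSO-only wells and 100% = 3 µM delta7-dafachronic acid wells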
* marks the source's active call; other numbers are inactive results; . = no result given.

SMILES	DAX1 inh-1	hcDAF12 agonist	DAX1 inh-2	hgDAF-12 ag	ssDAF-12 act
Cc1ccc(S(=O)(=O)N2C[C@H]3C(=O)C[C@@H]4C(=O)N(c5ccccc5)C(=O)[C@@H]4[C@@H]3C[C@H]2c2cccs2)cc1	0.0	0.9	.	0.9	-1.2
c1cnc2ccc3ncccc3c2c1	0.8	2.0	5.0*	4.5	-1.2
O=C(O)CSc1nnc(-c2ccc3c(c2)OCO3)o1	0.3	1.4	-0.2	2.7	0.1
Cc1cccnc1NC(=O)Nc1ccc(Cl)cc1	1.0	2.8	4.3*	7.1	0.3
C/C(=N\NC(=O)c1c[nH]c2ccccc12)c1ccco1	2.0	5.9*	0.4	4.4	0.2
Cc1ccc(CN2CCCCC(NC(=O)Nc3cccc([N+](=O)[O-])c3)C2=O)cc1 (stereo not drawn)	-1.3	-2.4	.	-0.9	-1.3
O=C(COc1ccc(C2SCCS2)cc1)NNC(=O)C(Cl)Cl	0.2	0.1	5.9*	1.2	0.1
NC(=O)C1C(=O)c2ccccc2C1(C[N+](=O)[O-])c1ccccc1 (stereo not drawn)	1.3	5.8*	-0.5	-1.8	-0.1
CC(=O)OC12CCCN(C1)/C(=C/c1ccc(Cl)cc1)C2 (stereo not drawn)	0.0	-4.2	.	-2.3	-1.6
CC(C)OCCCN1CN(S(=O)(=O)c2cccs2)c2nc3ccccc3nc21	1.1	3.1	.	3.1	-1.3
CC(C)(C)c1nnc(NC(=O)c2ccc3c(c2)OCO3)s1	2.0	4.2	2.5	9.6	0.1
CCCOc1ccc(-c2nc(=S)[nH][nH]2)cc1	2.5	2.6	4.5*	6.0	-0.7
CC(=O)OC[C@H]1O[C@H](C#Cc2ccc(C(C)(C)C)cc2)C=C[C@H]1OC(=O)Nc1ccccc1	0.4	-0.1	.	2.9	-1.2
COc1cc(CNCCCCO)ccc1OCc1ccccc1F	1.2	1.1	-0.4	10.9*	-0.6
COc1ccccc1OCC(=O)Nc1cc(S(=O)(=O)N2CCOCC2)ccc1N1CCCCC1	-1.5	-1.6	-0.3	-2.0	-1.7
CCCCn1c(=O)c(CCC(=O)OCC(=O)Nc2cccc3ccccc23)nc2ccccc21	-0.3	1.5	-0.5	-1.6	1.6*
CCCC1CCC(c2nc(-c3cccnc3)no2)CC1 (stereo not drawn)	0.8	0.1	4.7*	0.5	-0.9
Cc1cnc(NC(=O)c2ccncc2)s1	2.3	4.6	0.5	9.4	0.3
CC(C)(C)c1cc(N2CCOCC2)n2ncc(-c3ccc(Cl)cc3)c2n1	0.6	1.6	0.1	3.3	-1.2
Cc1ccc(C2NC(=O)c3n[nH]c(C(C)C)c32)cc1 (stereo not drawn)	-0.2	-0.3	.	-1.1	-1.5
O=C(Nc1ccc(-c2cn3ccsc3n2)cc1)C1CC1	2.5	1.9	0.4	9.5	0.0
CC(=O)Nc1ccc(C(=O)COC(=O)c2c(C)noc2C)c(F)c1	0.7	-1.4	-0.6	1.3	-1.8
COC(=O)[C@H](CC1(c2cn(S(=O)(=O)CC[Si](C)(C)C)c3ccccc23)C(=O)Nc2ccccc21)NC(=O)OC(C)(C)C (stereo partly drawn)	.	3.8	.	1.3	-1.1
Cc1ccsc1/C=N/Nc1nc(Cl)c(Cl)cc1Cl	0.1	4.7	2.0	6.9	0.1
Cc1cccc(NC(=O)C(C)SCc2nc3sc4c(c3c(=O)[nH]2)CCCC4)n1 (stereo not drawn)	-1.5	1.6	-1.0	1.7	1.3*
SMILES	DAX1 inh-1	hcDAF12 agonist	DAX1 inh-2	hgDAF-12 ag	ssDAF-12 act
Nc1ccc(OCc2ccccc2)cc1	0.9	-2.1	4.2	5.0	-0.7
Cn1nc(NC(=O)C(F)(F)F)c2ncc(-c3ccc(Cl)cc3)nc21	0.2	-0.8	4.2*	6.4	-0.6
COC(=O)C1CN(Cc2cn(Cc3ccc(Cl)cc3)nn2)CCS(=O)(=O)N1Cc1ccccc1 (stereo not drawn)	-2.1	-1.4	.	-3.7	-1.8
CC(=Nc1ccc(O)cc1)c1sc2ccccc2c1O	0.1	5.2	1.1	11.6*	0.4
C=CCc1c(C)nc2c(-c3ccccc3)cnn2c1N1CCOCC1	2.7	5.6*	4.0	10.4	0.0
COc1ccc(/C=C2\SC(=S)N(CCC(=O)Nc3cccc(O)c3)C2=O)cc1	0.9	0.4	4.8*	2.1	-0.8
COC(=O)c1cc2c(c3c4ccccc4n(S(=O)(=O)c4ccc(C)cc4)c13)C(=O)N(CC(C)C)C2	0.0	3.9	.	2.1	0.0
Cc1ccc(NC(=O)c2csc(-c3ccccc3)c2C)cc1	4.3*	2.9	0.1	6.1	-0.8
CC(NC(=O)Cn1cccc1)c1ccccc1 (stereo not drawn)	4.0*	-0.3	1.0	-1.3	-1.2
Cc1c(NC(=S)NC(=O)c2cccc3ccccc23)cccc1C(=O)O	0.9	-1.9	0.4	-0.8	-1.3
CCOc1cccc(C(=O)Nc2ccc3c(c2)OCCO3)c1	2.6	5.5	-1.3	8.1	0.9*
CCc1ccc(NC(=O)c2cc(C)no2)cc1	0.5	0.7	4.4*	5.0	-0.8
O=C(NC(=S)NCc1nc2ccccc2[nH]1)c1ccc(F)cc1	1.3	2.5	0.1	10.5*	0.4
CCc1c(C)c2ccc(OCC(=O)NCC3CCC(C(=O)O)CC3)c(C)c2oc1=O (stereo not drawn)	-0.1	-0.1	2.1	11.4*	-0.6
COc1ccc(C(=O)Nc2ccc3ccccc3n2)cc1OC	1.4	1.9	4.8*	10.0	0.1
CCOC(=O)c1nn(-c2ccc3ccccc3c2)cc1O	4.4*	1.6	1.1	13.0*	-1.6
Cc1cc(N2CCOCC2)n2ncc(-c3ccc(Cl)cc3)c2n1	-0.7	-1.2	6.7*	-3.2	-1.9
CC(NC(=O)CCN1C(=O)c2ccccc2C1=O)c1ccccc1 (stereo not drawn)	-0.3	1.7	4.5*	0.2	-1.4
CC(C)(C)c1ccc(-c2nnc3n2N=C(c2ccc(Cl)cc2)CS3)cc1	-1.2	-0.2	.	0.4	-1.9
COc1ccc(C(C)C)cc1-c1cccc2nncn12	-0.5	-1.7	.	-4.1	-0.9
O=S(=O)(c1cccs1)N1CCCc2nc(-c3ccc(F)cc3)ccc21	-0.1	-0.6	.	1.0	-1.4
O=c1c2ccccc2oc2ccc(-c3ccc4[nH]ccc4c3)cc12	5.0*	5.4	3.9	10.8*	-0.1
Cc1nc(C(F)(F)F)ccc1C(=O)N1CCC1(C)C(=O)NCc1cccs1 (stereo not drawn)	0.1	-0.7	.	0.7	-0.8
Cn1c(=O)c2ccccc2n(C)c1=O	0.9	-1.6	.	-1.9	-1.6
Cc1nc(NCCCN2CCOCC2)c2cnn(-c3ccccc3)c2n1	1.6	4.3	1.0	12.0*	-0.2
CCCCOCC1CN(CCCC)S(=O)(=O)c2c(cccc2N2CCCCC2)O1 (stereo not drawn)	0.4	0.1	.	-0.8	-1.3
CC(C)(C)NC(=O)[C@H](c1cccnc1)N(C(=O)c1ccco1)c1ccc(C(C)(C)C)cc1	.	-0.5	.	4.2	-1.5
Brc1ccc(-c2nc(-c3ccccc3)no2)o1	3.3	6.1*	3.9	11.5*	1.4*
c1ccc(C2Nc3ccccc3-c3nc4ccccc4n32)cc1 (stereo not drawn)	1.6	1.2	2.5	10.5*	-0.1
